{"source": "the supplement of paper PMC8728848", "assay_in_all_cases": "glycan array binding signal (z-score within array); higher = stronger binding", "conditions_in_all_cases": "glycan notation: IUPAC condensed, linker removed; mutation: R343I", "key": {"Fuc(a1-2)Gal(b1-4)Glc6S": {"target": "Fuc(a1-2)Gal(b1-4)Glc6S", "procedure,_shortened": "(§1)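 The binding signal is a Z-score computed within each array and averaged over linkers. Arrays of the same protein sequence at different concentrations or buffers were also averaged together. Data originate from 3228 arrays in the Consortium for Functional Glycomics database, kept only where the protein sequence was available.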"}, "Fuc(a1-2)[Gal(a1-3)]Gal": {"target": "Fuc(a1-2)[Gal(a1-3)]Gal", "procedure,_shortened": "as §1"}, "[1]": {"target": "Fuc(a1-2)[Gal(a1-3)]Gal(b1-3)GlcNAc", "procedure,_shortened": "as §1"}, "[2]": {"target": "Fuc(a1-2)[GalNAc(a1-4)]Gal(b1-4)GlcNAc", "procedure,_shortened": "as §1"}, "Fuc(a1-3)GlcNAc": {"target": "Fuc(a1-3)GlcNAc", "procedure,_shortened": "as §1"}, "[3]": {"target": "Fuc(a1-3)[Gal(b1-4)]GlcNAc(b1-2)Man(a1-3)[Fuc(a1-3)[Gal(b1-4)]GlcNAc(b1-2)Man(a1-6)]Man(b1-4)GlcNAc(b1-4)GlcNAc", "procedure,_shortened": "as §1"}, "[4]": {"target": "Fuc(a1-3)[Gal(b1-4)]GlcNAc(b1-2)Man(a1-6)[Gal(b1-4)GlcNAc(b1-2)Man(a1-3)]Man(b1-4)GlcNAc(b1-4)GlcNAc", "procedure,_shortened": "as §1"}, "Gal(a1-2)Gal": {"target": "Gal(a1-2)Gal", "procedure,_shortened": "as §1"}, "Gal(a1-3)GalNAc": {"target": "Gal(a1-3)GalNAc", "procedure,_shortened": "as §1"}, "Gal(a1-4)GlcNAc": {"target": "Gal(a1-4)GlcNAc", "procedure,_shortened": "as §1"}, "[5]": {"target": "Gal(b1-3)[GlcNAc(b1-6)]GalNAc", "procedure,_shortened": "as §1"}, "[6]": {"target": "Gal(b1-3)[Neu5Ac(b2-6)]GalNAc", "procedure,_shortened": "as §1"}, "[7]": {"target": "Gal(b1-4)GalNAc(a1-3)[Fuc(a1-2)]Gal(b1-4)GlcNAc", "procedure,_shortened": "as §1"}, "[8]": {"target": "Gal(b1-4)GlcNAc(b1-6)GalNAc", "procedure,_shortened": "as §1"}, "[9]": {"target": "GlcNAc(b1-2)Man(a1-3)[GlcNAc(b1-2)Man(a1-6)]Man(b1-4)GlcNAc(b1-4)GlcNAc", "procedure,_shortened": "as §1"}, "GlcNAc(b1-3)Man": {"target": "GlcNAc(b1-3)Man", "procedure,_shortened": "as §1"}, "[10]": {"target": "GlcNAc(b1-4)[GlcNAc(b1-6)]GalNAc", "procedure,_shortened": "as §1"}, "[11]": {"target": "Man(a1-2)Man(a1-2)Man(a1-3)Man", "procedure,_shortened": "as §1"}, "[12]": {"target": "Man(a1-2)Man(a1-3)[Man(a1-2)Man(a1-6)]Man(a1-6)[Man(a1-2)Man(a1-2)Man(a1-3)]Man", "procedure,_shortened": "as §1"}, "[13]": {"target": "Man(a1-2)Man(a1-3)[Man(a1-6)]Man(a1-6)[Man(a1-2)Man(a1-3)]Man(b1-4)GlcNAc(b1-4)GlcNAc", "procedure,_shortened": "as §1"}, "[14]": {"target": "Man(a1-2)Man(a1-6)[Man(a1-3)]Man(a1-6)[Man(a1-2)Man(a1-2)Man(a1-3)]Man", "procedure,_shortened": "as §1"}, "Man(a1-3)[Man(a1-6)]Man": {"target": "Man(a1-3)[Man(a1-6)]Man", "procedure,_shortened": "as §1"}, "Man(a1-6)Man": {"target": "Man(a1-6)Man", "procedure,_shortened": "as §1"}, "[15]": {"target": "Neu5Ac(a2-3)Gal(b1-3)GlcNAc(b1-3)Gal(b1-3)GlcNAc", "procedure,_shortened": "as §1"}, "[16]": {"target": "Neu5Ac(a2-3)Gal(b1-3)GlcNAc6S", "procedure,_shortened": "as §1"}, "[17]": {"target": "Neu5Ac(a2-3)Gal(b1-4)GlcNAc(b1-3)Gal(b1-4)GlcNAc", "procedure,_shortened": "as §1"}, "[18]": {"target": "Neu5Ac(a2-3)Gal(b1-4)GlcNAc(b1-6)[Neu5Ac(a2-3)Gal(b1-3)]GalNAc", "procedure,_shortened": "as §1"}, "Neu5Ac(a2-6)GalNAc": {"target": "Neu5Ac(a2-6)GalNAc", "procedure,_shortened": "as §1"}, "[19]": {"target": "Neu5Ac(a2-8)Neu5Ac(a2-3)Gal(b1-4)Glc", "procedure,_shortened": "as §1"}}, "note": "The entries come from a sample that favours the strongest signals as a whole."}
{"binder": "Surfactant Protein D (Human); Neck + Carbohydrate Recognition Domain (NCRD) (Homo sapiens) (protein) MLLFLLSALVLLTQPLGYLEAEMKTYSHRTMPSACTLVMCSSVESGLPGRDRDGREGPRGEKGDPGLPGAAGQAGMPGQAGPVGPKGDNGSVGEPGPKGDTGPSGPPGPPGVPGPAGREGALGKQGNIGPQGKPGPKGEAGPKGEVGAPGMQGSAGARGLAGPKGERGVPGERGVPGNTGAAGSAGAMGPQGSPGARGPPGLKGDKGIPGDKGAKGESGLPDVASLRQQVEALQGQVQHLQAAFSQYKKVELFPNGQSVGEKIFKTAQFVKPFTEAQLLCTQAGGQLASPRSAAENAALQQLVVAKNEAAFLSMTDSKTEGKFTYPTGESLVYSNWAPGEPNDDGGSEDCVEIFTNGKWNDIACGEKRLVVCEF", "values": [{"measurement": "glycan array binding signal (z-score)", "setting": "Fuc(a1-2)Gal(b1-4)Glc6S", "result": -0.274}, {"measurement": "glycan array binding signal (z-score)", "setting": "Fuc(a1-2)[Gal(a1-3)]Gal", "result": -0.265}, {"measurement": "glycan array binding signal (z-score)", "setting": "[1]", "result": -0.272}, {"measurement": "glycan array binding signal (z-score)", "setting": "[2]", "result": -0.266}, {"measurement": "glycan array binding signal (z-score)", "setting": "Fuc(a1-3)GlcNAc", "result": 5.51}, {"measurement": "glycan array binding signal (z-score)", "setting": "[3]", "result": -0.264}, {"measurement": "glycan array binding signal (z-score)", "setting": "[4]", "result": -0.272}, {"measurement": "glycan array binding signal (z-score)", "setting": "Gal(a1-2)Gal", "result": -0.275}, {"measurement": "glycan array binding signal (z-score)", "setting": "Gal(a1-3)GalNAc", "result": -0.268}, {"measurement": "glycan array binding signal (z-score)", "setting": "Gal(a1-4)GlcNAc", "result": -0.27}, {"measurement": "glycan array binding signal (z-score)", "setting": "[5]", "result": -0.274}, {"measurement": "glycan array binding signal (z-score)", "setting": "[6]", "result": -0.276}, {"measurement": "glycan array binding signal (z-score)", "setting": "[7]", "result": -0.263}, {"measurement": "glycan array binding signal (z-score)", "setting": "[8]", "result": -0.275}, {"measurement": "glycan array binding signal (z-score)", "setting": "[9]", "result": 5.45}, {"measurement": "glycan array binding signal (z-score)", "setting": "GlcNAc(b1-3)Man", "result": -0.076}, {"measurement": "glycan array binding signal (z-score)", "setting": "[10]", "result": -0.05}, {"measurement": "glycan array binding signal (z-score)", "setting": "[11]", "result": 4.64}, {"measurement": "glycan array binding signal (z-score)", "setting": "[12]", "result": 4.37}, {"measurement": "glycan array binding signal (z-score)", "setting": "[13]", "result": 4.08}, {"measurement": "glycan array binding signal (z-score)", "setting": "[14]", "result": 4.33}, {"measurement": "glycan array binding signal (z-score)", "setting": "Man(a1-3)[Man(a1-6)]Man", "result": 0.263}, {"measurement": "glycan array binding signal (z-score)", "setting": "Man(a1-6)Man", "result": -0.261}, {"measurement": "glycan array binding signal (z-score)", "setting": "[15]", "result": -0.268}, {"measurement": "glycan array binding signal (z-score)", "setting": "[16]", "result": -0.275}, {"measurement": "glycan array binding signal (z-score)", "setting": "[17]", "result": -0.278}, {"measurement": "glycan array binding signal (z-score)", "setting": "[18]", "result": -0.275}, {"measurement": "glycan array binding signal (z-score)", "setting": "Neu5Ac(a2-6)GalNAc", "result": -0.269}, {"measurement": "glycan array binding signal (z-score)", "setting": "[19]", "result": -0.267}]}
